# In the supplement of paper PMC10037445:
# In all, about 2,900 compounds were measured (“NF-kB SEAP reporter activity, fold change vs agonist alone”: median about 0.99, highest 2% from about 2.6 on). For the sample, the highest values were picked, then their nearest neighbours and some compounds at random.
# How the values were obtained:
# [1] = test system: RAW-Dual; assay: NF-kB SEAP reporter activity, fold change vs agonist alone; higher = enhanced NF-kB activity
# Summary of the method: (§1)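 RAW-Dual macrophages (50,000 cells/well in DMEM, 384-well plates) received 50 nL of library stock by pin tool, then a PRR agonist 1 h later, and were kept at 37 °C, 5% CO2. After 20 hours, supernatant was read for IRF by QuantiLuc luminescence and for NF-κB by QuantiBlue absorbance at 620 nm. Reporter activity is fold change over agonist-alone wells. Cytotoxic wells had IncuCyte confluency below 70% of agonist controls in both mask sets.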
# [2] = test system: RAW-Dual; assay: NF-kB SEAP reporter activity, fold change vs agonist alone; cytotoxicity flag (confluency mask): not cytotoxic; higher = enhanced NF-kB activity
# Summary of the method: as §1
# [3] = test system: RAW-Dual; assay: NF-kB SEAP reporter activity, fold change vs agonist alone; cytotoxicity flag (confluency mask): cytotoxic (confluency <70% of control); higher = enhanced NF-kB activity
# Summary of the method: as §1
# [4] = library stock concentration (final ~1000-fold dilution): 10 mM, cytotoxicity flag (confluency mask): cytotoxic (confluency <70% of control), agonist: Imiquimod (TLR7) […]
# [5] = library stock concentration (final ~1000-fold dilution): 10 mM, cytotoxicity flag (confluency mask): cytotoxic (confluency <70% of control), agonist: MPLA (TLR4) […]
# [6] = library stock concentration (final ~1000-fold dilution): 10 mM, cytotoxicity flag (confluency mask): not cytotoxic, agonist: Imiquimod (TLR7) […]
# [7] = library stock concentration (final ~1000-fold dilution): 10 mM, cytotoxicity flag (confluency mask): not cytotoxic, agonist: MPLA (TLR4) […]
# [8] = agonist: ODN 1826 (TLR9) 0.5 ug/mL
# [9] = agonist: Pam2CSK4 (TLR2/6) 0.1 ug/mL
# [10] = agonist: Pam3CSK4 (TLR2/1) 0.1 ug/mL
smiles,measurement,setting,value
C#Cc1cccc(Nc2ncnc3cc(OCCOC)c(OCCOC)cc23)c1.Cl,NF-kB SEAP reporter activity,"[1]; library stock concentration (final ~1000-fold dilution): 2 mM, cytotoxicity flag (confluency mask): not cytotoxic, agonist: Imiquimod (TLR7) […]",0.949
same,NF-kB SEAP reporter activity,"[1]; library stock concentration (final ~1000-fold dilution): 2 mM, cytotoxicity flag (confluency mask): not cytotoxic, agonist: MPLA (TLR4) […]",1.39
C#Cc1cccc(Nc2ncnc3cc(OC)c(OCCCCCCC(=O)NO)cc23)c1,NF-kB SEAP reporter activity,[1]; [4],1.4
same,NF-kB SEAP reporter activity,[1]; [5],1.87
COc1cc2ncnc(Nc3ccc(O)cc3)c2cc1OC,NF-kB SEAP reporter activity,[1]; [6],1.05
same,NF-kB SEAP reporter activity,[1]; [7],1.16
COc1cc2ncnc(Nc3ccc(O)cc3)c2cc1OC (library stock concentration (final ~1000-fold dilution): 10 mM),NF-kB SEAP reporter activity,[2]; agonist: LPS (TLR4) 0.1 ug/mL,0.948
same,NF-kB SEAP reporter activity,[2]; [8],0.826
same,NF-kB SEAP reporter activity,[2]; [9],0.971
same,NF-kB SEAP reporter activity,[2]; [10],0.867
C#Cc1cccc(Nc2ncnc3cc(OCCOC)c(OCCO)cc23)c1.Cl,NF-kB SEAP reporter activity,[1]; [6],1.81
same,NF-kB SEAP reporter activity,[1]; [7],2.51
NS(=O)(=O)OC[C@H]1C[C@@H](Nc2ccnc3cc(-c4cccc(SC(F)(F)F)c4)nn23)[C@H](O)[C@@H]1O (library stock concentration (final ~1000-fold dilution): 10 mM),NF-kB SEAP reporter activity,[3]; agonist: LPS (TLR4) 0.1 ug/mL,0.308
same,NF-kB SEAP reporter activity,[3]; [8],0.19
same,NF-kB SEAP reporter activity,[3]; [9],0.0814
same,NF-kB SEAP reporter activity,[3]; [10],0.152
NS(=O)(=O)OC[C@H]1C[C@@H](Nc2ccnc3cc(-c4cccc(SC(F)(F)F)c4)nn23)[C@H](O)[C@@H]1O,NF-kB SEAP reporter activity,[1]; [4],0.145
same,NF-kB SEAP reporter activity,[1]; [5],0.255
CCNC(=O)[C@]12CCC(C)(C)C[C@H]1[C@H]1C(=O)C=C3[C@@]4(C)C=C(C#N)C(=O)C(C)(C)[C@@H]4CC[C@@]3(C)[C@]1(C)CC2,NF-kB SEAP reporter activity,[1]; [6],0.15
same,NF-kB SEAP reporter activity,[1]; [7],0.256
CCNC(=O)[C@]12CCC(C)(C)C[C@H]1[C@H]1C(=O)C=C3[C@@]4(C)C=C(C#N)C(=O)C(C)(C)[C@@H]4CC[C@@]3(C)[C@]1(C)CC2 (library stock concentration (final ~1000-fold dilution): 10 mM),NF-kB SEAP reporter activity,[2]; agonist: LPS (TLR4) 0.1 ug/mL,0.324
same,NF-kB SEAP reporter activity,[2]; [8],0.193
same,NF-kB SEAP reporter activity,[2]; [9],0.0804
same,NF-kB SEAP reporter activity,[2]; [10],0.173
CC(O)C(=O)O.CN1CCN(c2ccc3nc(-c4c(N)c5c(F)cccc5[nH]c4=O)[nH]c3c2)CC1,NF-kB SEAP reporter activity,[1]; [4],0.335
same,NF-kB SEAP reporter activity,[1]; [5],0.591
CC(O)C(=O)O.CN1CCN(c2ccc3nc(-c4c(N)c5c(F)cccc5[nH]c4=O)[nH]c3c2)CC1 (library stock concentration (final ~1000-fold dilution): 10 mM),NF-kB SEAP reporter activity,[3]; agonist: LPS (TLR4) 0.1 ug/mL,0.341
same,NF-kB SEAP reporter activity,[3]; [8],0.18
same,NF-kB SEAP reporter activity,[3]; [9],0.15
same,NF-kB SEAP reporter activity,[3]; [10],0.219
C=C(CC(=O)OCCCCCCCC)C(=O)O (library stock concentration (final ~1000-fold dilution): 10 mM),NF-kB SEAP reporter activity,[2]; agonist: LPS (TLR4) 0.1 ug/mL,0.76
same,NF-kB SEAP reporter activity,[2]; [8],0.641
same,NF-kB SEAP reporter activity,[2]; [9],0.455
same,NF-kB SEAP reporter activity,[2]; [10],0.645
C=C(CC(=O)OCCCCCCCC)C(=O)O,NF-kB SEAP reporter activity,[1]; [6],0.711
same,NF-kB SEAP reporter activity,[1]; [7],0.955
NCC(O)(c1ccc(Cl)cc1)c1ccc(-c2cn[nH]c2)cc1 (stereo unspecified) (library stock concentration (final ~1000-fold dilution): 10 mM),NF-kB SEAP reporter activity,[2]; agonist: LPS (TLR4) 0.1 ug/mL,0.342
same,NF-kB SEAP reporter activity,[2]; [8],0.435
same,NF-kB SEAP reporter activity,[2]; [9],0.236
same,NF-kB SEAP reporter activity,[2]; [10],0.327
NCC(O)(c1ccc(Cl)cc1)c1ccc(-c2cn[nH]c2)cc1 (stereo unspecified),NF-kB SEAP reporter activity,[1]; [6],0.966
same,NF-kB SEAP reporter activity,[1]; [7],0.527
CN1C(=N)NC(C)(c2cc(NC(=O)c3ccc(F)cn3)ccc2F)CS1(=O)=O.O=C(O)C(F)(F)F (stereo unspecified),NF-kB SEAP reporter activity,[1]; [6],0.873
same,NF-kB SEAP reporter activity,[1]; [7],0.781
CN1C(=N)NC(C)(c2cc(NC(=O)c3ccc(F)cn3)ccc2F)CS1(=O)=O.O=C(O)C(F)(F)F (stereo unspecified) (library stock concentration (final ~1000-fold dilution): 10 mM),NF-kB SEAP reporter activity,[2]; agonist: LPS (TLR4) 0.1 ug/mL,0.826
same,NF-kB SEAP reporter activity,[2]; [8],0.731
same,NF-kB SEAP reporter activity,[2]; [9],0.823
same,NF-kB SEAP reporter activity,[2]; [10],0.856
O=C(OCC1OC(OC(=O)c2cc(O)c(O)c(OC(=O)c3cc(O)c(O)c(O)c3)c2)C(OC(=O)c2cc(O)c(O)c(OC(=O)c3cc(O)c(O)c(O)c3)c2)C(OC(=O)c2cc(O)c(O)c(OC(=O)c3cc(O)c(O)c(O)c3)c2)C1OC(=O)c1cc(O)c(O)c(OC(=O)c2cc(O)c(O)c(O)c2)c1)c1cc(O)c(O)c(OC(=O)c2cc(O)c(O)c(O)c2)c1 (stereo unspecified) (library stock concentration (final ~1000-fold dilution): 10 mM),NF-kB SEAP reporter activity,[2]; agonist: LPS (TLR4) 0.1 ug/mL,1.25
same,NF-kB SEAP reporter activity,[2]; [8],0.116
same,NF-kB SEAP reporter activity,[2]; [9],1.04
same,NF-kB SEAP reporter activity,[2]; [10],0.185
O=C(OCC1OC(OC(=O)c2cc(O)c(O)c(OC(=O)c3cc(O)c(O)c(O)c3)c2)C(OC(=O)c2cc(O)c(O)c(OC(=O)c3cc(O)c(O)c(O)c3)c2)C(OC(=O)c2cc(O)c(O)c(OC(=O)c3cc(O)c(O)c(O)c3)c2)C1OC(=O)c1cc(O)c(O)c(OC(=O)c2cc(O)c(O)c(O)c2)c1)c1cc(O)c(O)c(OC(=O)c2cc(O)c(O)c(O)c2)c1 (stereo unspecified),NF-kB SEAP reporter activity,[1]; [6],0.144
same,NF-kB SEAP reporter activity,[1]; [7],0.319
C=CC1CC1(NC(=O)C1CC(Oc2ncc(OC)c3ccc(Cl)cc23)CN1C(=O)C(NC(=O)OC(C)(C)C)C(C)(C)C)C(=O)NS(=O)(=O)C1CC1 (stereo unspecified) (library stock concentration (final ~1000-fold dilution): 10 mM),NF-kB SEAP reporter activity,[3]; agonist: LPS (TLR4) 0.1 ug/mL,1.1
same,NF-kB SEAP reporter activity,[3]; [8],0.915
same,NF-kB SEAP reporter activity,[3]; [9],0.518
same,NF-kB SEAP reporter activity,[3]; [10],0.508
C=CC1CC1(NC(=O)C1CC(Oc2ncc(OC)c3ccc(Cl)cc23)CN1C(=O)C(NC(=O)OC(C)(C)C)C(C)(C)C)C(=O)NS(=O)(=O)C1CC1 (stereo unspecified),NF-kB SEAP reporter activity,[1]; [5],1.06
Cc1cc(Nc2cc(N3CCN(C)CC3)nc(/C=C/c3ccccc3)n2)n[nH]1.O=C(O)C(O)C(O)C(=O)O,NF-kB SEAP reporter activity,[1]; [6],0.89
same,NF-kB SEAP reporter activity,[1]; [7],0.85
Cc1cc(Nc2cc(N3CCN(C)CC3)nc(/C=C/c3ccccc3)n2)n[nH]1.O=C(O)C(O)C(O)C(=O)O (library stock concentration (final ~1000-fold dilution): 10 mM),NF-kB SEAP reporter activity,[2]; agonist: LPS (TLR4) 0.1 ug/mL,0.407
same,NF-kB SEAP reporter activity,[2]; [8],0.191
same,NF-kB SEAP reporter activity,[2]; [9],0.297
same,NF-kB SEAP reporter activity,[2]; [10],0.279
CNC(C)C(=O)NC(C(=O)N1CCCC1c1nc(C(=O)c2ccc(F)cc2)cs1)C1CCCCC1 (stereo unspecified) (library stock concentration (final ~1000-fold dilution): 10 mM),NF-kB SEAP reporter activity,[3]; agonist: LPS (TLR4) 0.1 ug/mL,0.436
same,NF-kB SEAP reporter activity,[3]; [8],0.764
same,NF-kB SEAP reporter activity,[3]; [9],0.902
same,NF-kB SEAP reporter activity,[3]; [10],0.517
CNC(C)C(=O)NC(C(=O)N1CCCC1c1nc(C(=O)c2ccc(F)cc2)cs1)C1CCCCC1 (stereo unspecified),NF-kB SEAP reporter activity,[1]; [4],1.16
same,NF-kB SEAP reporter activity,[1]; [5],0.714
